TGFb inhibitor: inhibitors of TGF-b signaling; HepG2 CAGA-GFP TGF-b/SMAD3 reporter, GFP fluorescence, 18 h; TGF-beta stimulated, 500 pg/mL final; Potency, µM (highest dose often 46.1 µM), for inactives: top-dose activity, negative = inhibition, usual class: inhibitors; actives 1.2% (n = 410,000); also: potency is read from the fitted curve at half-maximal effect; % is scaled to controls: 0 for no effect and ±100 for the full control effect; nearly all actives have a fitted effect of over 65% in size
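Per well, imaged GFP fluorescence of HEPG2 CAGA-GFP cells gives the signal; cells get compound, then TGF-beta (500 pg/mL final), 18 h at 37 degrees C; %Activity versus -TGF-beta and +DMSO controls.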
IL1B secr inh: blocks inflammasome-driven IL-1 beta release. activity change, % at 57.5 µM. actives 4.7% (n = 360,000). THP-1 LPS/ATP IL-1B secretion, AlphaLISA, 16 h; active compounds read low; in the data active = activity change below about -50%; inconclusive = mostly about -30% to -49%; also: % is scaled to controls: 0 for no effect and ±100 for the full control effect
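Secreted IL-1B measured by AlphaLISA bead assay after 16 h compound exposure of THP-1 cells; compounds (final up to 57.5 uM) added 1 h before LPS (250 ng/mL) and ATP (1.25 mM) stimulation; lower signal means less secretion.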
TDP1 cell CPT: growth inhibition of DT40 Tdp1-/-;hTDP1 cells with camptothecin (screen for TDP1 inhibitors); chicken DT40 Tdp1-/-;hTDP1 cells + 20 nM CPT, ATP luminescence, 48 h; Potency, µM (doses to about 46.2 µM), for inactives: at the top dose activity change, negative = growth inhibition, usual class: inhibitors; actives 12% (n = 420,000); also: potency is read from the fitted curve at half-maximal effect; % is scaled to controls: 0 for no effect and ±100 for the full control effect; nearly all actives have a fitted effect of over 55% in size
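Cell growth measured by CellTiter-Glo luminescence after a minimum 48 h, 37 C compound exposure with 20 nM CPT in Tdp1-knockout DT40 cells stably expressing hTDP1, seeded 400/well; qHTS titration format.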
TDP1 cell noCPT: qHTS for Inhibitors of human tyrosyl-DNA phosphodiesterase 1 (TDP1): qHTS in cells in absence of CPT; DT40 Tdp1-/- hTDP1 cells, no CPT, ATP luminescence, 48 h; Potency, µM (top dose mostly 46.2 µM), without a hit: top-dose activity change, negative = growth inhibition, actives largely listed as inhibitors; actives 15% (n = 420,000); also: potency is read from the fitted curve at half-maximal effect; % is scaled to controls: 0 for no effect and ±100 for the full control effect; nearly all actives have a fitted effect of over 55% in size
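Compound effects on proliferation are scored in DT40 Tdp1-/-;hTDP1 cells in the absence of CPT. ATP levels (CellTiter-Glo luminescence) are recorded after a ≥48 hr, 37 °C incubation.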
HepG2 viability: counter-screen for TGF-b inhibitors: cytotoxicity in HepG2 cells | HepG2 CAGA-GFP viability, ATP luminescence, 18 h | Potency, µM (top dose mostly 46.1 µM), for inactives: top-dose activity change, negative = cytotoxicity, hits mostly cytotoxic | actives 0.76% (n = 410,000) | AID 588856; also: potency is read from the fitted curve at half-maximal effect
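CellTiter-Glo luminescence gave cytotoxicity after 18 hours at 37 degrees C. The cells were HepG2 CAGA-GFP in 1% FBS DMEM, stimulated with 500 pg/mL TGF-beta after compound addition. %Activity was normalised to no-cell wells (complete cell-killing) and DMSO (no toxicity), and curves were fitted and classified.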
TDP1 inh: inhibitors of human tyrosyl-DNA phosphodiesterase TDP1 | Q9NUW8 | Potency, µM (series often up to 130 µM), for the others: top-dose activity change, negative = inhibition, actives largely listed as inhibitors | actives 0.28% (n = 350,000) | recombinant TDP1, AlphaScreen DNA substrate cleavage; also: potency is read from the fitted curve at half-maximal effect; % is scaled to controls: 0 for no effect and ±100 for the full control effect; nearly all actives have a fitted effect of over 40% in size
Target sequence (Q9NUW8 whole entry, looked up): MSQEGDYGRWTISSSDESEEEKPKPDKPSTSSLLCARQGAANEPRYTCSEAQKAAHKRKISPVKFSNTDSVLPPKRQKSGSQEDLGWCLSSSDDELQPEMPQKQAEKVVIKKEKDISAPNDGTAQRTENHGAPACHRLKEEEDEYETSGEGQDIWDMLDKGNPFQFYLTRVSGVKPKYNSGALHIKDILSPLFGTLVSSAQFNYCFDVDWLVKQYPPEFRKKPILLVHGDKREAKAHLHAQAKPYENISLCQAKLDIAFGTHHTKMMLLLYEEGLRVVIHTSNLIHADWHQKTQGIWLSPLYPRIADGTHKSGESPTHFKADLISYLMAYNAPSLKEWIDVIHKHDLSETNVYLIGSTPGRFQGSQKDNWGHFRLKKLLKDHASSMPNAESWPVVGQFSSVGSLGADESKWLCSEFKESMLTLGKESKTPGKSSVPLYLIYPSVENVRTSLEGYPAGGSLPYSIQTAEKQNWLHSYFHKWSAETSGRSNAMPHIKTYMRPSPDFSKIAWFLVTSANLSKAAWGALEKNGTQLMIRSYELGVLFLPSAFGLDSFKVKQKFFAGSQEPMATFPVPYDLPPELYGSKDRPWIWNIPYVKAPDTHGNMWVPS
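Enzyme-compound mixtures sat 15 min at room temperature, followed by a 5 min reaction with 15 nM final substrate and 10 min with AlphaScreen beads. Recombinant human Tdp1 was used at 1 nM final.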
Starred values were filed as active, the others as inactive; i = inactive; ? = inconclusive; / = no result given; [ ] = another dose, or the depositor's remark. Shown are actives, neighbours in structure and some others; about 18% of the full set was active somewhere. Unless noted, calls follow the shape of the dose curve; as a rule, active = well fitted curve in the direction sought with a large enough effect; inconclusive = small, poorly fitted or top-dose-only effect, or another doubt; inactive = no such curve, though single readings can be large; an effect the other way counts as inactive or inconclusive.

SMILES	TGFb inhibitor	IL1B secr inh	TDP1 cell CPT	TDP1 cell noCPT	HepG2 viability	TDP1 inh
CCC(C)Nc1nc2c(c(=O)n(C)c(=O)n2C)n1C (configuration not stated)	-13%	8	-14%	-9%	-37%	5%
Cc1ccc(S(=O)(=O)Nc2cc(-c3nn(C)c(=O)c4ccccc34)ccc2N2CCOCC2)cc1	-42%	18	?	?	-5%	7%
O=C1CN(C(=O)Nc2ccccc2Cl)C(c2ccccc2)c2c(sc3c2CCCC3)N1 (configuration not stated)	-11%	/	23µM*	?	-16%	6%
COc1ccc(Nc2c(CCc3ccccc3)nc3nc(C)cc(C)n23)cc1	/	-8	18µM*	13µM*	/	/
Cc1cc(NC(=O)CSc2nc3sc(C)c(C)c3c(=O)n2C2CCCC2)no1	-2%	-4	9.2µM*	-29%	-2%	-2%
CCOC(=O)C1CCN(C(=O)CCc2c(C)nc3c(-c4ccc(F)cc4)c(C)nn3c2C)CC1	-11%	9	8.2µM*	?	-24%	-2%
CCO[C@@H]1OC(C(=O)N2CCN(Cc3ccc4c(c3)OCO4)CC2)=C[C@H](C2CC2)[C@H]1CCCO	-7%	-4	?	?	-26%	3%
CC1=C(C(=O)OCCOC(C)C)C(c2cc3c(cc2Br)OCO3)CC(=O)N1 (configuration not stated)	5%	27	16µM*	?	-3%	0%
Cc1nc2ccc(S(=O)(=O)CCC(=O)Nc3ccccc3C)cc2s1	-4%	/	-24%	-4%	-37%	5%
O=C(Cc1ccccc1[N+](=O)[O-])Nc1nccs1	?	15	8.2µM*	?	-14%	1%
COc1ccc(CN(C(=O)Cn2nnc(-c3ccc(C)o3)n2)C(C(=O)NCC2CCCO2)c2ccco2)cc1 (configuration not stated)	-23%	-8	-28%	?	4%	3%
Nc1ccc(Nc2nc(-c3ccncc3)cs2)cc1	20%	?	?	18µM*	-38%	9%
Cn1c(=O)c2c(ncn2Cc2cc(-c3ccccc3)no2)n(C)c1=O	15%	0	?	26µM*	3%	7%
N#Cc1ccc(C(C(=O)NC2CCCCC2)n2c(=O)c(-c3cc4ccccc4[nH]3)nc3ccccc32)cc1 (configuration not stated)	/	-2	15µM*	15µM*	/	/
Cc1ccc(OCc2nnc(SCC(=O)c3ccccc3)n2Cc2ccco2)cc1	8%	-9	23µM*	18µM*	-12%	5%
Cc1nc2ccc(S(=O)(=O)Nc3ccccc3C)cc2s1	0%	12	?	18µM*	-13%	4%
COc1ccc(CCC(=O)NCC(c2ccco2)N2CCc3ccccc32)cc1 (configuration not stated)	?	-8	18µM*	23µM*	9%	/
O=C(NCc1ccncc1)C1CCN(S(=O)(=O)c2ccc(Cl)c(C(F)(F)F)c2)CC1	0%	-9	?	?	3%	-8%
C/C(=N\NC(=S)Nc1cc(S(=O)(=O)N2CCOCC2)ccc1Cl)c1ccccc1F	?	0	3.3µM*	2.3µM*	-52%	9%
O=C(CC(Nc1ccc(Cl)cc1)C(=O)O)c1ccccc1 (configuration not stated)	-3%	-7	21µM*	-26%	-13%	5%
COc1cc(-c2cc(NC(C)=O)c3ncc(-c4cc(OC)c(OC)c(OC)c4)n3c2)cc(OC)c1OC	4%	-1	8.2µM*	7.3µM*	-20%	/
O=C(COC(=O)c1ccco1)Nc1ccc2c(c1)OCCO2	11%	9	6%	0%	-4%	1%
COCOc1c2c(c(OCOC)c3c(OCOC)cccc13)/C(=N/NS(C)(=O)=O)C1=C2CCCC1	/	/	/	/	/	7%
CC1(C)OC2CC3C4CC(F)C5=CC(=O)C=CC5(C)C4(F)C(O)CC3(C)C2(C(=O)CO)O1 (configuration not stated)	11%	-50*	-4%	1%	-1%	/
CC(=O)N1CCc2c(sc3c2c(=O)n(CCc2ccccc2)c(=O)n3CC(=O)Nc2ccc(C)c(F)c2)C1	4%	/	23µM*	?	-24%	2%
SMILES	TGFb inhibitor	IL1B secr inh	TDP1 cell CPT	TDP1 cell noCPT	HepG2 viability	TDP1 inh
O=S(=O)(NCC(c1ccco1)N1CCOCC1)c1ccc(F)cc1 (configuration not stated)	?	/	-12%	-10%	-22%	5%
CCNc1nc(NCC)n2c(SC(C)C(=O)c3ccc(C)cc3)nnc2n1 (configuration not stated)	0%	1	?	13µM*	-21%	-5%
Cc1cc(=O)oc2cc(NC(=O)CC(N)C(=O)O)ccc12 (configuration not stated)	/	/	/	/	/	5%
CCc1nc2ccc(C(=O)N3CCNC(=O)C3)cn2c1N(C)CCC(C)C	-11%	-11	-8%	-25%	2%	/
COc1ccc(C(=O)NCC(=O)N2CCCC(C(F)(F)F)C2)cc1OC (configuration not stated)	-20%	21	8%	5%	-4%	-3%
CCOc1ccccc1NC(=O)Cn1[nH]c(=O)c2ccccc2c1=O	/	/	/	/	/	-3%
CCOc1ccc(CCNC(=O)COC(=O)CSc2ccc(C)cc2)cc1OCC	0%	12	1%	-4%	5%	0%
CCOC(=O)c1c(N)n(-c2cccc(OC)c2)c2nc3ccccc3nc12	7%	/	/	/	0%	-9%
CNC(=O)c1c(NC(=O)CS(=O)(=O)c2ccc(F)cc2)sc(C)c1C	-5%	7	?	?	-66%	/
COc1ccc2c(c1)Oc1ncn(CCN3CCOCC3)c(=N)c1C2c1ccc(OC)c(OC)c1 (configuration not stated)	/	/	/	/	/	2%
Cc1ccc(S(=O)(=O)c2nc(-c3ccccc3Cl)oc2N2CCN(C)CC2)cc1	18%	-66*	?	23µM*	-18%	7%
Cc1ccc(CSc2nnc(-c3ccccn3)n2Cc2cccs2)cc1	?	-12	?	?	-4%	/
Cn1c(C(=O)N2CCCC(C(=O)NCCc3ccccc3)C2)cc2sccc21 (configuration not stated)	?	15	5.8µM*	5.8µM*	-7%	6%
COc1ccc(S(=O)(=O)N2CCCN(CC(=O)Nc3ccc(OC)cc3OC)CC2)cc1	?	/	?	12µM*	1%	6%
N#Cc1c(-c2ccccc2F)cc(C2CC2)nc1SCC(=O)c1cccs1	7%	i	18µM*	18µM*	-21%	-8%

Screening results as filed in PubChem BioAssay.
